Results as given in the supplement of paper PMC8975748.
Counter-ions that a name gives are not always drawn. ± gives the standard deviation of the averaged measurements.

What was measured:
[1] = system: Saccharomyces cerevisiae BY4741 SeMeCo community; test: z-score of subpopulation abundance vs DMSO median, subpopulation auxotrophic for M; higher = larger share of this subpopulation than in DMSO controls; settings: 10 µM; 24 h; SM minimal medium; subpopulation (auxotrophy): M
Method in brief: (§1)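 Scoring was based on each subpopulation's abundance, expressed as a z-score against the vehicle-well median. A Saccharomyces cerevisiae BY4741 community with four plasmids, each restoring one auxotrophy and encoding a distinct fluorescent protein, was pre-grown overnight to OD600 1.0, diluted to 0.3, and added at 70 µl to 384-well plates acoustically predosed with library drugs (10 µM final). It then grew 24 h in minimal SM medium before paraformaldehyde fixation and automated confocal microscopy, with single-auxotroph fluorescent strains setting thresholds and autofluorescence correction.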

[2] = system: Saccharomyces cerevisiae BY4741 SeMeCo community; test: z-score of subpopulation abundance vs DMSO median, subpopulation auxotrophic for L; higher = larger share of this subpopulation than in DMSO controls; settings: 10 µM; 24 h; SM minimal medium; subpopulation (auxotrophy): L
Method in brief: as §1

[3] = system: Saccharomyces cerevisiae BY4741 SeMeCo community; test: z-score of subpopulation abundance vs DMSO median, subpopulation auxotrophic for U; higher = larger share of this subpopulation than in DMSO controls; settings: 10 µM; 24 h; SM minimal medium; subpopulation (auxotrophy): U
Method in brief: as §1

[4] = system: Saccharomyces cerevisiae BY4741 SeMeCo community; test: z-score of subpopulation abundance vs DMSO median, subpopulation auxotrophic for H; higher = larger share of this subpopulation than in DMSO controls; settings: 10 µM; 24 h; SM minimal medium; subpopulation (auxotrophy): H
Method in brief: as §1

[5] = system: Saccharomyces cerevisiae BY4741 SeMeCo community; test: z-score of subpopulation abundance vs DMSO median, subpopulation auxotrophic for LU; higher = larger share of this subpopulation than in DMSO controls; settings: 10 µM; 24 h; SM minimal medium; subpopulation (auxotrophy): LU
Method in brief: as §1

[6] = system: Saccharomyces cerevisiae BY4741 SeMeCo community; test: z-score of subpopulation abundance vs DMSO median, subpopulation auxotrophic for LM; higher = larger share of this subpopulation than in DMSO controls; settings: 10 µM; 24 h; SM minimal medium; subpopulation (auxotrophy): LM
Method in brief: as §1

[7] = system: Saccharomyces cerevisiae BY4741 SeMeCo community; test: z-score of subpopulation abundance vs DMSO median, subpopulation auxotrophic for HU; higher = larger share of this subpopulation than in DMSO controls; settings: 10 µM; 24 h; SM minimal medium; subpopulation (auxotrophy): HU
Method in brief: as §1

[8] = system: Saccharomyces cerevisiae BY4741 SeMeCo community; test: z-score of subpopulation abundance vs DMSO median, subpopulation auxotrophic for UM; higher = larger share of this subpopulation than in DMSO controls; settings: 10 µM; 24 h; SM minimal medium; subpopulation (auxotrophy): UM
Method in brief: as §1

[9] = system: Saccharomyces cerevisiae BY4741 SeMeCo community; test: z-score of subpopulation abundance vs DMSO median, subpopulation auxotrophic for HL; higher = larger share of this subpopulation than in DMSO controls; settings: 10 µM; 24 h; SM minimal medium; subpopulation (auxotrophy): HL
Method in brief: as §1

[10] = system: Saccharomyces cerevisiae BY4741 SeMeCo community; test: z-score of subpopulation abundance vs DMSO median, subpopulation auxotrophic for HLU; higher = larger share of this subpopulation than in DMSO controls; settings: 10 µM; 24 h; SM minimal medium; subpopulation (auxotrophy): HLU
Method in brief: as §1

[11] = system: Saccharomyces cerevisiae BY4741 SeMeCo community; test: z-score of subpopulation abundance vs DMSO median, subpopulation auxotrophic for HLM; higher = larger share of this subpopulation than in DMSO controls; settings: 10 µM; 24 h; SM minimal medium; subpopulation (auxotrophy): HLM
Method in brief: as §1

[12] = system: Saccharomyces cerevisiae BY4741 SeMeCo community; test: z-score of subpopulation abundance vs DMSO median, subpopulation auxotrophic for HUM; higher = larger share of this subpopulation than in DMSO controls; settings: 10 µM; 24 h; SM minimal medium; subpopulation (auxotrophy): HUM
Method in brief: as §1

[13] = system: Saccharomyces cerevisiae BY4741 SeMeCo community; test: z-score of subpopulation abundance vs DMSO median, subpopulation auxotrophic for LUM; higher = larger share of this subpopulation than in DMSO controls; settings: 10 µM; 24 h; SM minimal medium; subpopulation (auxotrophy): LUM
Method in brief: as §1

[14] = system: Saccharomyces cerevisiae BY4741 SeMeCo community; test: z-score of subpopulation abundance vs DMSO median, subpopulation auxotrophic for HLUM; higher = larger share of this subpopulation than in DMSO controls; settings: 10 µM; 24 h; SM minimal medium; subpopulation (auxotrophy): HLUM
Method in brief: as §1

[15] = system: Saccharomyces cerevisiae BY4741 SeMeCo community; test: z-score of prototroph abundance vs DMSO median; higher = larger share of this subpopulation than in DMSO controls; settings: 10 µM; 24 h; SM minimal medium; subpopulation (auxotrophy): Prototroph
Method in brief: as §1

[16] = system: Saccharomyces cerevisiae BY4741 SeMeCo community; test: z-score of subpopulation abundance vs DMSO median, subpopulation auxotrophic for HM; higher = larger share of this subpopulation than in DMSO controls; settings: 10 µM; 24 h; SM minimal medium; subpopulation (auxotrophy): HM
Method in brief: as §1

[17] = system: Saccharomyces cerevisiae BY4741 SeMeCo community; test: mean cell size (pixel area) (pixels); higher = larger cells; settings: 10 µM; 24 h; SM minimal medium
Method in brief: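 Harmony analysis of automated confocal images of paraformaldehyde-fixed yeast gave the mean cell pixel area per well. The yeast was a Saccharomyces cerevisiae BY4741 community carrying four plasmids, each with a fluorescent marker and each complementing one auxotrophy, incubated for 24 h in SM medium containing drug at a final 10 µM in 384-well plates. Results are averaged over 3 replicates. Same SeMeCo high-content imaging drug screen: Selleck FDA-approved drugs at 10 µM, 24 h in SM medium, 384-well plates, 3 replicates.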

| Structure (SMILES) | z-score of subpopulation abundance [1] | z-score of subpopulation abundance [2] | z-score of subpopulation abundance [3] | z-score of subpopulation abundance [4] | z-score of subpopulation abundance [5] | z-score of subpopulation abundance [6] | z-score of subpopulation abundance [7] | z-score of subpopulation abundance [8] | z-score of subpopulation abundance [9] | z-score of subpopulation abundance [10] | z-score of subpopulation abundance [11] | z-score of subpopulation abundance [12] | z-score of subpopulation abundance [13] | z-score of subpopulation abundance [14] | z-score of prototroph abundance [15] | z-score of subpopulation abundance [16] | mean cell size [17] |
| --- | --- | --- | --- | --- | --- | --- | --- | --- | --- | --- | --- | --- | --- | --- | --- | --- | --- |
| Cc1cc(C)nc(NS(=O)(=O)c2ccc(N)cc2)n1 [Sulfamethazine Sodium Salt] | -1.42 | 0.3 | -0.43 | 0.36 | -0.11 | -0.63 | 0.05 | -0.8 | -0.24 | -0.28 | -0.15 | -0.93 | -0.01 | 0.81 |  |  |  |
| OCCN1CCN(CCCN2c3ccccc3Sc3ccc(Cl)cc32)CC1 [Perphenazine] | -0.42 | -0.47 | 0.29 | 0.04 | 0.15 |  | 0.72 | 0.06 | 0.11 | 0.1 | 0 | 0.73 | 0.66 |  | -0.28 | 0.07 |  |
| Cc1c(S(=O)(=O)O)oc2c1C(=O)C(=O)c1c-2ccc2c1CCCC2(C)C [Tanshinone IIA sulfonate (sodium)] | 1.72 | 0.5 |  | 1.42 | -0.91 | -0.11 | -2.62 | 1.77 | 4.28 | -0.84 | 3.71 | 0.71 | 1.3 | 1.74 |  | -0.31 |  |
| CC(=O)OCC1=C(C(=O)O)N2C(=O)[C@@H](NC(=O)Cc3cccs3)[C@H]2SC1 [Cephalothin] | 1.49 | -0.16 | -1.22 | 0.18 | -0.87 | 0.02 | -0.81 | -0.2 | -0.42 | -0.21 | 0.05 | -0.69 | -0.19 | -0.41 |  |  |  |
| Cc1cc(O)cc(C)c1Cl [Chloroxylenol] | 0.89 | 0.85 |  | 0.68 | 0.64 | 0.41 |  | 1.27 | 0.81 | 0.24 | 0.76 | 0.68 | 0.54 | 0.12 | -1.56 | 0.32 |  |
| OC[C@H]1O[C@H](OCC2O[C@@H](O)[C@H](O)[C@@H](O)[C@@H]2O)[C@H](O)[C@@H](O)[C@H]1O (some centres undefined) [Melibiose] | 0.28 | 0.1 | 0.61 | -0.36 | 0.81 | -0.85 | 0.74 | 0.56 | 0.32 | -0.58 | 1.11 |  | 0.14 | 1 | -0.13 | -0.15 | 12.5 ± 0.29 |
| C=CC[N+]1([C@H]2C[C@H]3[C@@H]4CC[C@H]5C[C@H](O)[C@@H](N6CCOCC6)C[C@]5(C)[C@H]4CC[C@]3(C)[C@H]2OC(C)=O)CCCC1 [Rocuronium Bromide] | -1.19 | 0.67 | -0.5 | -0.21 | -0.06 | -0.17 |  | -0.71 |  | 0 | -0.65 | -1.09 | -0.48 | -0.49 | 0.88 |  |  |
| Nc1nnc(-c2cccc(Cl)c2Cl)c(N)n1 [Lamotrigine] | 0.91 | 2.5 | -0.91 | 0.08 | 0.85 | 1.83 |  | 0.01 | 1.44 | 0.23 | 0.44 | 0.8 | 1.86 | 1.58 | -1.13 | 1.25 |  |
| C[C@H]1c2cccc(O)c2C(O)=C2C(=O)[C@]3(O)C(O)=C(C(N)=O)C(=O)[C@@H](N(C)C)[C@@H]3[C@@H](O)[C@@H]21 [Doxycycline] | 0.04 | -0.26 |  |  | -0.52 | -0.26 |  | -1.44 | -0.31 | -0.24 | -0.1 | -1.21 | -0.15 | 0.32 | 1.27 | -0.76 |  |
| CC(=O)[C@@]1(O)CC[C@H]2[C@@H]3C[C@H](C)C4=CC(=O)CC[C@]4(C)[C@H]3CC[C@@]21C [Medroxyprogesterone] | 0.07 | 0.51 |  | -0.26 | 0.44 | 0.45 | 0.01 | -0.35 | 0.3 | 1.06 | 0.49 | -0.08 | 0.93 | 0.34 | -0.12 | -0.02 |  |
| CC(=O)OC1CC2(C)C(CC(O)C3C4(C)CCC(O)C(C)C4CCC32C)C1=C(CCC=C(C)C)C(=O)O (centres undefined) [Fusidine] | 0.14 | 2.4 | -1.39 | 2.59 | 1.02 | 2.09 | 0.13 | -0.42 | 2.33 | 1.57 | 1.22 | 0.82 | 1.09 |  | -1.01 | 1.19 |  |
| CC1(C)S[C@@H]2[C@H](NC(=O)[C@H](N)c3ccccc3)C(=O)N2[C@H]1C(=O)O [Ampicillin Trihydrate] | -0.37 | 0.35 | -0.13 |  | -0.05 | 0.29 | -0.36 | -0.18 | -0.3 | -0.22 | 0.52 | 0.13 | 0.23 |  | 0.28 | -0.06 |  |
| CS(=O)(=O)c1ccc(C2=C(c3ccccc3)C(=O)OC2)cc1 [Rofecoxib] | 0.64 | 1.07 |  | 0.29 | 0.3 | 1.55 | 0.01 | 0.95 |  | 1.31 | 1.01 | 0.77 | 1.28 | 0.43 | -0.48 | 1.11 |  |
| C=CC(C)(O)CCC=C(C)C (centres undefined) [Linalool] | 0.32 | -0.24 |  | -0.37 | 0.53 | -0.19 | 0.69 |  | -0.47 | -0.06 | -0.24 | -0.24 | -0.39 | -0.32 | -0.57 | -0.25 |  |
